# Measurements as given in PubChem BioAssay.
# Activity calls are given as the source filed them.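 Rule for the calls, unless noted: active = NADPH fluorescence slope more negative than the mean of all samples by about 3 SD, 99.7% confidence; inactive = the rest.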
# Key:
# [1] = inhibitors of TNFa-induced NFkB p65 translocation, primary screen, imaging, HUVEC, MLSMR starter and 10KST1 sets (AID 438;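 active = inhibition above 20% together with a positive visual image hit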;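 note: compound added about 3h40 before a 20 min TNFalpha stimulation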;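 for inhibition: signal is the nuclear over cytoplasmic p65 intensity ratio per well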); settings: HUVEC TNFa-induced p65 nuclear translocation; cell count: measured here: nuclei count (cytotoxicity indicator), at 2.08 µM; inhibition: at 2 µM, stronger effect = higher value, 0% TNFa-plus-vehicle, 100% no-TNFa wells
# [2] = inhibitors of mutant huntingtin aggregation, primary screen, imaging, exon1htt(103Q)mCFP cells, high-content imaging (AID 483;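 active = visual image review flags a hit and inhibition of aggregation exceeds 20%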;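 note: compound exposure lasted 3 days before fixation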;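 for nuclei count: percent of the per-plate median nuclei count of sample wells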); settings: exon1htt(103Q)mCFP cell line, aggregate imaging, at 2 µM; inhibition of aggregation: stronger effect = higher value; nuclei count: measured here: cell count, toxicity
# [3] = inhibitors of E-selectin induction by TNFa, primary screen, imaging, HUVEC, immunofluorescence, MLSMR starter and 10KST1 sets (AID 487;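 active = visually confirmed hit in the image check and inhibition above 20%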;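 for inhibition: signal is fraction of cell area covered by stained E-selectin grains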;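 for nuclei count: 100% = median nuclei count of all wells on the same plate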); settings: HUVEC TNFalpha-induced E-selectin immunofluorescence imaging, at 2 µM; inhibition: stronger effect = higher value; nuclei count: measured here: cell number, toxicity
# [4] = molecular target: Voltage-gated potassium channel subunit beta-2 (Rattus norvegicus) (UniProt P62483); experiment: KvBeta enzyme negative modulators, primary screen, biochemical, NADPH fluorescence (AID 622;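 active = fluorescence slope higher than the sample average by over 3 SD, cut at about -0.22 in these data, passing the limit was not always enough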;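 note: slope of raw intensity against log time taken from 70 to 1610 s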); settings: recombinant KvBeta, 4-cyanobenzaldehyde reduction, at 10 µM, stronger effect = higher value
# Sequence of Voltage-gated potassium channel subunit beta-2 (Rattus norvegicus) (P62483 whole entry, looked up): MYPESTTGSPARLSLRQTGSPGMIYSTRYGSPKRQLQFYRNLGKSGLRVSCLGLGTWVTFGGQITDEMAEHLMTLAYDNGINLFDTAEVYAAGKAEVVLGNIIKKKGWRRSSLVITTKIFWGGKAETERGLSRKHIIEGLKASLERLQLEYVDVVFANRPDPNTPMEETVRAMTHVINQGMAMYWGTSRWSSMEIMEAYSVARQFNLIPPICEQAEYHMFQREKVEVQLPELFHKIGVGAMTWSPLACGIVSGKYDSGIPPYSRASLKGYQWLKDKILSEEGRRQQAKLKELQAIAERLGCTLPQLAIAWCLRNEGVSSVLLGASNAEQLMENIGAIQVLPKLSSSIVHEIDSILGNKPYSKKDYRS
# [5] = molecular target: Voltage-gated potassium channel subunit beta-2 (Rattus norvegicus) (UniProt P62483); experiment: KvBeta positive modulators, primary screen, biochemical, NADPH fluorescence (AID 623); settings: Recombinant KvBeta, NADPH fluorescence decrease slope, 10 min; at 10 µM; stronger effect = lower value;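 note: fluorescence intensity change per second fitted from 20 to 320 s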
# [6] = molecular target: Alpha-2C adrenergic receptor (Homo sapiens) (UniProt P18825); experiment: modulators of alpha2C/GIRK thallium flux, primary screen, cell-based, HEK293 alpha2C/GIRK1/2 (AID 624;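 active = fluorescence slope after compound addition differing from the mean of all screened samples at 99.7% confidence, in either direction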;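 note: slope of fluorescence ratio to pre-addition baseline per second over 15 to 24 s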); settings: thallium flux BTC fluorescence, at 10 µM, actives lie on both sides
# Sequence of Alpha-2C adrenergic receptor (Homo sapiens) (P18825 whole entry, looked up): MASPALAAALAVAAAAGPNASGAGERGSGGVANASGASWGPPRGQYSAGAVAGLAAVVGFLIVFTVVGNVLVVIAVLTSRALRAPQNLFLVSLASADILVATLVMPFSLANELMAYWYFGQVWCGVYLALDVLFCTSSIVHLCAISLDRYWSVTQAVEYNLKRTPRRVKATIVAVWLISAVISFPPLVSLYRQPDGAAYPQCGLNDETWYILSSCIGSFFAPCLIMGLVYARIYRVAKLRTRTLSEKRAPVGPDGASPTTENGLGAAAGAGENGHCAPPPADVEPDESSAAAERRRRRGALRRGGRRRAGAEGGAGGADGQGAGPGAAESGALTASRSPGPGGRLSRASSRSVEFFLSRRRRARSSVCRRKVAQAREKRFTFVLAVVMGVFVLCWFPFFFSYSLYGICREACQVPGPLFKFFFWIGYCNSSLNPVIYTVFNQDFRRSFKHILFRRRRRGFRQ
# [7] = inhibitors of Sendai virus-induced IRF3 signaling, primary screen, TLR/RLR signaling modifier project, cell-based, Sendai virus stimulus, luciferase, 10K MLSCN set (AID 602276;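 active = inhibition at or above 50% at 10 µM; inactive = inhibition below 50%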;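 note: firefly luciferase from ISG56 promoter only with Renilla not read in this screen; 0% = Sendai virus plus DMSO and 100% = medium plus DMSO without virus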); settings: HEK293 RL24 IRF3 luciferase reporter, at 10 µM, stronger effect = higher value
# [8] = inhibitors of poly I:C-induced TLR3 signaling, primary screen, cell-based, poly I:C stimulus, luciferase, 10K MLSCN set (AID 602277;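 active = inhibition of the reporter signal at or above 50%; inactive = inhibition below 50%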); settings: HEK293-TLR3 RL24 IRF3 luciferase reporter, at 10 µM, stronger effect = higher value
SMILES,cell count [1],inhibition [1],inhibition of aggregation [2],nuclei count [2] [%],inhibition [3],nuclei count [3] [%],fluorescence slope [4],NADPH fluorescence slope [5],slope [6],inhibition [7],inhibition [8]
CCCCOc1ccc(-c2ncc(Cl)cn2)cc1,469,3% (inactive),13.9% (inactive),98.8,-10% (inactive),115,-0.434 (inactive),-6.7e-06 (inactive),0.00373 (inactive),-30% (inactive),-146% (inactive)
Cc1ccc(N=Cc2ccc(O)cc2O)cc1F,334,-13.8% (inactive),0.1% (inactive),113,-98.5% (inactive),107,-0.395 (inactive),-0.000134 (inactive),0.00518 (inactive),13% (inactive),23.4% (inactive)
O=C(NC1(C(=O)NC2CCCCC2)CCCCC1)c1ccc2c(c1)OCO2,578,6.3% (inactive),16.2% (inactive),96.2,-45.8% (inactive),91.4,-0.524 (inactive),-3.1e-05 (inactive),0.00509 (inactive),7.94% (inactive),19% (inactive)
O=S1(=O)C=C(Sc2nc3ccccc3s2)c2ccccc21,581,-2.6% (inactive),-17.5% (inactive),67.1,121% (active),72.2,-0.474 (inactive),5.2e-06 (inactive),0.00662 (inactive),16.3% (inactive),84.8% (active)
Cn1c(=O)c2c(nc(SCCOc3ccc4ccc(=O)oc4c3)n2C)n(C)c1=O,581,3.3% (inactive),7.2% (inactive),107,-34.8% (inactive),95.1,-0.53 (inactive),-3.8e-05 (inactive),0.00534 (inactive),5.44% (inactive),23.8% (inactive)
Cn1c(SCC(=O)Nc2cccc3ccccc23)nc(O)cc1=O,548,-0.9% (inactive),-2.1% (inactive),113,17.2% (inactive),120,-0.42 (inactive),-4.6e-05 (inactive),0.00441 (inactive),11.6% (inactive),15.1% (inactive)
Cc1ccc2c(c1)C1CCCC3C1N2CC(=O)N3Cc1ccccc1 (centres undefined),331,-7.1% (inactive),-7.3% (inactive),81.8,-136% (inactive),131,-0.498 (inactive),-3.8e-05 (inactive),0.00336 (inactive),7.59% (inactive),-11.1% (inactive)
c1ccc2c(c1)nc(NC1CCCCC1)c1nncn12,446,-0.5% (inactive),11.8% (inactive),55.9,-47.5% (inactive),113,-0.595 (inactive),-1.7e-05 (inactive),0.0061 (inactive),0.474% (inactive),32.3% (inactive)
O=C(Nc1ccc(-c2noc(-c3cccs3)n2)cc1)c1cccnc1,595,8.2% (inactive),28% (inactive),115,-49.2% (inactive),95.8,-0.474 (inactive),2.2e-05 (inactive),0.00649 (inactive),-67.5% (inactive),-122% (inactive)
CCn1c(C)nc2cc(C(=O)OCCC(F)(F)F)ccc21,531,-9% (inactive),-1.8% (inactive),106,6.2% (inactive),92.5,-0.263 (inactive),-2.2e-05 (inactive),0.00759 (inactive),-16.4% (inactive),-104% (inactive)
Cc1ccc(NC(=O)CSc2nnc(CNC(=O)c3c(F)cccc3Cl)o2)cc1,645,-10% (inactive),-19.6% (inactive),108,-49% (inactive),118,-0.346 (inactive),-7.5e-06 (inactive),0.00601 (inactive),1.9% (inactive),10.9% (inactive)
Cc1cnc(SCCc2ccncc2)nc1C,650,-17% (inactive),-22.1% (inactive),116,-103% (inactive),101,-0.278 (inactive),-1.1e-05 (inactive),0.00606 (inactive),6.48% (inactive),-3.71% (inactive)
CC(=O)OC1c2ccccc2C(=O)N1c1ccccc1C (centres undefined),590,9% (inactive),-20.1% (inactive),85.9,-51.8% (inactive),115,-0.586 (inactive),-1.7e-05 (inactive),0.00543 (inactive),10.3% (inactive),22.9% (inactive)
CCN(CC)C(=O)COC(=O)c1ccc(O)cc1,440,7.7% (inactive),9.9% (inactive),83.5,-5.4% (inactive),99.1,-0.512 (inactive),2.3e-05 (inactive),0.00516 (inactive),-1.76% (inactive),-1.25% (inactive)
CC1(C)Cc2cccc(OCC(O)CN3CCN(c4ccccn4)CC3)c2O1 (centres undefined),518,-7.3% (inactive),3.5% (inactive),92.3,-90.2% (inactive),111,-0.624 (inactive),-2e-05 (inactive),0.00547 (inactive),-6.85% (inactive),-0.552% (inactive)
Nc1nnnn1/N=C/c1ccccc1OCc1ccccc1,474,4.5% (inactive),-2.8% (inactive),101,-283% (inactive),138,-0.496 (inactive),-4.4e-05 (inactive),0.00612 (inactive),7.71% (inactive),0.143% (inactive)
Cc1ccc(C(=O)Nc2ccc(Cl)cn2)cc1S(=O)(=O)N1CCOCC1,568,-10.1% (inactive),-0.1% (inactive),112,-12.7% (inactive),102,-0.503 (inactive),9.5e-06 (inactive),0.00409 (inactive),-6.64% (inactive),-36% (inactive)
CCCn1cc(SCC(N)=O)c2ccccc21,743,-8% (inactive),-1.3% (inactive),107,-33.9% (inactive),113,-0.382 (inactive),-6.4e-06 (inactive),0.00614 (inactive),13.5% (inactive),27.7% (inactive)
Cc1c(C(=O)NCc2ccccc2)oc2c1C(=O)CCC2,530,-18.8% (inactive),-28.3% (inactive),101,-70% (inactive),121,-0.372 (inactive),-6.4e-05 (inactive),0.00395 (inactive),-4.65% (inactive),-7.05% (inactive)
